For part of these data: Entries with a potency or affinity are not part of this list. The source made the active and inactive calls.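 The calls were made as follows, unless noted: active = dose curve with midpoint inside tested range, moderate steepness, plateau gap beyond fit error, low compound glow and bead-link interference; inactive = the rest.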

The target of experiment [1] is Cell division control protein 42 homolog (Homo sapiens) (UniProt P60953). Put plainly: activated mutant Cdc42 GTP-binding inhibitors, dose response, biochemical, multiplex bead flow cytometry, Bodipy-FL-GTP (AID 1333;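 active = fitted half-maximal concentration within the tested dose range, moderate curve steepness, a statistically real signal drop, and little compound fluorescence or tag-binding interference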). In general terms: Flow cytometry measures light scatter and fluorescence of single cells or particles in a stream.
Sequence of Cell division control protein 42 homolog (Homo sapiens) (P60953 whole entry, looked up): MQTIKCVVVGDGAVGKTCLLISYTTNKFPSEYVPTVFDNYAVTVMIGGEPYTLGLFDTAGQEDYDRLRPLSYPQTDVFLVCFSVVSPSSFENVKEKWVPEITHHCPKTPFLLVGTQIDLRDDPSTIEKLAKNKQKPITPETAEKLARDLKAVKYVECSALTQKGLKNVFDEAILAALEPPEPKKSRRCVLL
The target is the same in experiment [2]. Kind of experiment: wildtype Cdc42 GTP-binding inhibitors, dose response, biochemical, multiplex bead flow cytometry, Bodipy-FL-GTP (AID 1334;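 active = fitted half-maximal concentration within the tested range, moderate curve steepness, significant signal drop, and little compound fluorescence or bead-linkage interference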). The settings on record: bead-based flow cytometry, Bodipy-FL-GTP binding to GST-Cdc42; at 100 µM (top of the series) unless noted.
In experiment [3] the target is GTPase HRas (Homo sapiens) (UniProt P01112). Kind of experiment: inhibitors of GTP binding to wildtype Ras, dose response, biochemical, multiplex bead flow cytometry (AID 1335;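 active = fitted half-maximal concentration within 10 nM to 100 µM, steepness 0.5 to 2, significant signal drop, low assay interference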). The settings on record: bead-based flow cytometry, Bodipy-GTP binding to GST-Ras; at 100 µM (top of the series) unless noted.
Sequence of GTPase HRas (Homo sapiens) (P01112 whole entry, looked up): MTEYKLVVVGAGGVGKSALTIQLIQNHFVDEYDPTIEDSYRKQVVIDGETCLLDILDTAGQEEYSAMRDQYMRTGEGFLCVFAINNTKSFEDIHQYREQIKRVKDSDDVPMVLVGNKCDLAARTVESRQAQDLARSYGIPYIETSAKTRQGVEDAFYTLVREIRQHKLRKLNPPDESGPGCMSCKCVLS
For experiment [4], the system named is Ras-related protein Rab-7a (dog), GTP binding. Put plainly: Rab7 GTP binding inhibitors, potency, dose response, biochemical, wildtype, multiplex bead flow cytometry (AID 1336; call rule not given here).
Experiment [5] deals with Ras-related C3 botulinum toxin substrate 1 (Homo sapiens) (UniProt P63000). Kind of experiment: wildtype Rac1 GTP binding inhibitors, dose response, biochemical, multiplex bead flow cytometry (AID 1340). The settings on record: GST-Rac1 beads, Bodipy-FL-GTP binding; at 100 µM (top of the series) unless noted.
For experiment [6], the target named is GTPase HRas (Homo sapiens) (UniProt P01112). Kind of experiment: activated Ras mutant GTP binding inhibitors, dose response, biochemical, multiplex bead flow cytometry (AID 1341;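 active = dose-response curve with midpoint inside the tested range, moderate steepness, significant amplitude and little compound fluorescence or bead-attachment interference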;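 also: GST-tagged constitutively activated Ras mutant immobilized on beads and multiplexed with other GTPases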).

In the case of `O=C(Cn1cnc2c(nnn2Cc2ccccc2F)c1=O)NCC1CCCO1` (stereo unspecified), the result in experiment [1], in experiment [4] and in experiment [6] was inactive. This compound also yielded a fluorescence, percent of control (lower = inhibition) in experiment [2] of 51.6%. For the same compound, the GTP binding, percent of control in experiment [3] is 63.1%. The GTP binding signal, raw median fluorescence (lower = inhibition) (MCF (arbitrary fluorescence units)) in experiment [5] amounted to 208.
Turning to `COC(=O)c1cn(CCOc2ccc(C)cc2)c2ccccc12`, the outcome in experiment [1], in experiment [4] and in experiment [6] was inactive. For the same compound, the fluorescence, percent of control (lower = inhibition) in experiment [2] was 37%. Moreover, in experiment [3], the GTP binding, percent of control turned out to be 84.4%. The GTP binding signal, raw median fluorescence (lower = inhibition) (MCF (arbitrary fluorescence units)) in experiment [5] came out at 175.
On to `Cc1ccc(C)c(OCCSc2nc3ccccc3n2CC(=O)O)c1`, for which the compound was classed as inactive in experiment [1], in experiment [4] and in experiment [6]. Moreover, in experiment [2], the fluorescence, percent of control (lower = inhibition) turned out to be 59.6%. This compound had a GTP binding, percent of control in experiment [3] of 88.1%. Moreover, in experiment [5], the GTP binding signal, raw median fluorescence (lower = inhibition) (MCF (arbitrary fluorescence units)) came to 29.2.
As for `Cc1cc(NCc2ccccn2)n2c(nc3ccccc32)c1C#N`, the result in experiment [1], in experiment [4] and in experiment [6] was inactive. In experiment [2], the fluorescence, percent of control (lower = inhibition) is 42.7%. Moreover, the GTP binding, percent of control in experiment [3] turned out to be 87.9%. In experiment [5], this compound had a GTP binding signal, raw median fluorescence (lower = inhibition) (MCF (arbitrary fluorescence units)) of 192.
For `Nc1[nH]c(=S)nc2nc(-c3ccccc3)c(-c3ccccc3)nc12`, the call in experiment [1], in experiment [4] and in experiment [6] was inactive. Also, the fluorescence, percent of control (lower = inhibition) in experiment [2] came out at 33.9%. The same compound gave a GTP binding, percent of control in experiment [3] of 81.4%. For the same compound, the GTP binding signal, raw median fluorescence (lower = inhibition) (MCF (arbitrary fluorescence units)) in experiment [5] stood at 198.
Regarding `S=C(NCCc1ccccc1)NC1CC1`, the outcome in experiment [1], in experiment [4] and in experiment [6] was inactive. The fluorescence, percent of control (lower = inhibition) in experiment [2] was found to be 36.3%. In experiment [3], this compound displayed a GTP binding, percent of control of 79.2%. For the same compound, the GTP binding signal, raw median fluorescence (lower = inhibition) (MCF (arbitrary fluorescence units)) in experiment [5] is 253.
Regarding `Cc1ccc(C(=O)Nn2c(O)c(C=C3N=c4ccccc4=N3)sc2=S)cc1`, the outcome in experiment [1], in experiment [4] and in experiment [6] was inactive. The fluorescence, percent of control (lower = inhibition) in experiment [2] was 47.7%. The compound also displayed a GTP binding, percent of control in experiment [3] of 50.4%. Moreover, the GTP binding signal, raw median fluorescence (lower = inhibition) (MCF (arbitrary fluorescence units)) in experiment [5] amounted to 129.
`COc1cc(Cl)c(C)cc1NCc1sc(C(=O)O)cc1C`: the call in experiment [1], in experiment [4] and in experiment [6] was inactive. Moreover, the fluorescence, percent of control (lower = inhibition) in experiment [2] was 58.6%. The compound also returned a GTP binding, percent of control in experiment [3] of 82%. This compound returned a GTP binding signal, raw median fluorescence (lower = inhibition) (MCF (arbitrary fluorescence units)) in experiment [5] of 29.9.
For the compound `Cc1cc(Cl)ccc1OCC(=O)OCC(=O)Nc1ccc(F)c([N+](=O)[O-])c1`, the result in experiment [1], in experiment [4] and in experiment [6] was inactive. The compound also returned a fluorescence, percent of control (lower = inhibition) in experiment [2] of 53%. This compound came in with a GTP binding, percent of control in experiment [3] of 70.9%. Also, the GTP binding signal, raw median fluorescence (lower = inhibition) (MCF (arbitrary fluorescence units)) in experiment [5] is 0.
With `Cn1c(SCCOc2ccccc2F)nc2ccccc2c1=O`, the compound was classed as inactive in experiment [1], in experiment [4] and in experiment [6]. In addition, the fluorescence, percent of control (lower = inhibition) in experiment [2] is 29.1%. In experiment [3], this compound gave a GTP binding, percent of control of 71.9%. The GTP binding signal, raw median fluorescence (lower = inhibition) (MCF (arbitrary fluorescence units)) in experiment [5] was 158.
On to `O=C(COn1nnc2ccc(Cl)cc21)NCc1ccccc1`, for which the compound was called inactive in experiment [1], in experiment [4] and in experiment [6]. For the same compound, the fluorescence, percent of control (lower = inhibition) in experiment [2] is 89.6%. This compound returned a GTP binding, percent of control in experiment [3] of 154%. The GTP binding signal, raw median fluorescence (lower = inhibition) (MCF (arbitrary fluorescence units)) in experiment [5] came to 183.
Consider `COc1cccc(NC(=O)NCCCN2CCN(c3ccc(F)cc3)CC2)c1`, for which the outcome in experiment [1], in experiment [4] and in experiment [6] was inactive. In experiment [2], this compound came in with a fluorescence, percent of control (lower = inhibition) of 40.4%. The same compound had a GTP binding, percent of control in experiment [3] of 84.6%. The same compound yielded a GTP binding signal, raw median fluorescence (lower = inhibition) (MCF (arbitrary fluorescence units)) in experiment [5] of 255.
With `Cc1ccc([N+](=O)[O-])cc1-c1ccc(/C=C(\C#N)c2[nH]nc(N)c2C#N)o1`, the compound was classed as inactive in experiment [1], in experiment [4] and in experiment [6]. Further, in experiment [2], the fluorescence, percent of control (lower = inhibition) was 32.4%. For the same compound, the GTP binding, percent of control in experiment [3] was 72.8%. Also, the GTP binding signal, raw median fluorescence (lower = inhibition) (MCF (arbitrary fluorescence units)) in experiment [5] came to 221.
As to `Cc1ccc(C)c(CSc2ncccc2C(=O)O)c1`, the call in experiment [1], in experiment [4] and in experiment [6] was inactive. In experiment [2], this compound had a fluorescence, percent of control (lower = inhibition) of 64.5%. Moreover, the GTP binding, percent of control in experiment [3] is 73.7%. This compound returned a GTP binding signal, raw median fluorescence (lower = inhibition) (MCF (arbitrary fluorescence units)) in experiment [5] of 222.
As for `Nc1ccc2c(c1)C(=O)C(=O)c1ccccc1-2`, the outcome in experiment [1], in experiment [4] and in experiment [6] was inactive. For the same compound, the fluorescence, percent of control (lower = inhibition) in experiment [2] stood at 22.1%. Moreover, the GTP binding, percent of control in experiment [3] amounted to 57.5%. In experiment [5], this compound yielded a GTP binding signal, raw median fluorescence (lower = inhibition) (MCF (arbitrary fluorescence units)) of 73.8.
Consider `COc1cccc(-n2nc3c(=S)[nH]nc(C)c3c2C)c1`, for which the outcome in experiment [1], in experiment [4] and in experiment [6] was inactive. Besides, the fluorescence, percent of control (lower = inhibition) in experiment [2] amounted to 50.1%. In addition, in experiment [3], the GTP binding, percent of control is 63.5%. In addition, the GTP binding signal, raw median fluorescence (lower = inhibition) (MCF (arbitrary fluorescence units)) in experiment [5] was 199.

(Values after PubChem BioAssay.)
